40 molecules from ChEMBL document CHEMBL1157539, “Thousands of chemical starting points for antimalarial lead identification” (Nature, 2010) can be followed below.

The structures appear in SMILES notation.

The experiment deals with Plasmodium falciparum. As to the kind of experiment: GSK_TCMDC: Inhibition of Plasmodium falciparum 3D7 in whole red blood cells, using parasite LDH activity as an index of growth. Test compounds present at 2uM. The format is functional.
As a reminder, the Inhibition is the share of the control response that was lost under treatment. With `Cc1ccc2c(c1)c(C1CCN(C(=O)c3ccc([N+](=O)[O-])o3)CC1)cn2C`, the Inhibition worked out at 97%.

`COc1ccc(-c2csc(NC(=O)CCC(=O)O)n2)cc1OC` returned an Inhibition of 94%.

The molecule `Fc1ccc2[nH]c(-c3cccc(-c4cccc(CNCc5cnn(-c6ccccc6)n5)c4)c3)nc2c1.O=C(O)C(F)(F)F` had an Inhibition of 91%.

The molecule `Cl.N=C(N)NN=Cc1c2ccccc2c(Cl)c2ccc(Cl)cc12` had an Inhibition of 98%.

Take `CN1CCN(CC(=O)Nc2ccc(-c3ccc(-c4nc5cc(C(F)(F)F)ccc5[nH]4)cc3)cc2)CC1`: the Inhibition is given as 100%.

Molecule `O=C(C=Cc1ccc(F)cc1)N1CCN(S(=O)(=O)c2ccc(Cl)cc2)CC1` yielded an Inhibition of 91%.

`O=C(NC1CCN(Cc2ccccc2)C1)c1ccc(Nc2ccc(Br)cc2)nc1.O=C(O)C(F)(F)F` (stereo not given) registered an Inhibition of 94%.

Turning to `N#CN1CC[C@@H](OC(=O)N[C@@H]2C[C@H]2c2ccccc2)C1`, the Inhibition is recorded as 84%.

`O=C(/C=C/c1ccc(Cl)c(Cl)c1)N1CCCC(CCCN2CCC(c3c[nH]c4ccccc34)CC2)C1` (stereo not given) returned an Inhibition of 89%.

As for `CCOC(=O)c1c(C)n(-c2ccccc2)c2ccc(O)cc12`, the Inhibition came out at 100%.

As to `N.Nc1nc2c(ncn2COC2COP(=O)(O)OC2)c(=O)[nH]1` (stereo not given), the Inhibition is given as 81%.

Consider `COc1cc(N(C)Cc2cnc3nc(N)nc(N)c3n2)cc(OC)c1OC`, for which the Inhibition came to 95%.

In turn, `COc1cccc(Cc2c(C)nc3nc(N)nc(N)c3c2C)c1.Cl` had an Inhibition of 95%.

The molecule `O=C(NCCc1ccc(O)cc1)n1c2ccccc2c2ccccc21` returned an Inhibition of 83%.

In the case of `Cc1ccc2c(c1)nc(N)n2C[C@H](O)c1ccccc1`, the Inhibition stood at 100%.

Take `NC(=O)c1ccc(NC(=O)CN(Cc2ccc(Cl)cc2)S(=O)(=O)c2ccccc2)cc1`: the Inhibition is listed as 90%.

Molecule `CN1CCC(C(=O)N(Cc2ccc(-c3ccc(CNCCc4ccc(S(C)(=O)=O)cc4)cn3)cc2)Cc2ccc3c(c2)OCO3)CC1.O=C(O)C(F)(F)F` had an Inhibition of 91%.

For the molecule `CC(Cc1ccc(CN(CC(N)=O)Cc2ccc(CC(C)NCCc3cccc(Cl)c3)cc2)cc1)NCCc1cccc(Cl)c1.O=C(O)C(F)(F)F` (stereo not given), the Inhibition came to 95%.

With `COC(=O)c1cccc(CNCc2cccc(-c3ccc(-c4nc5ccccc5[nH]4)s3)c2)c1.O=C(O)C(F)(F)F`, the Inhibition turned out to be 93%.

Molecule `CCN(CC)CC#Cc1ccc2[nH]c(C)c(Cl)c(=O)c2c1` displayed an Inhibition of 96%.

`CCCCNCc1ccc(-c2nc(CN(CCCn3ccnc3)C(=O)Nc3ccc(CC)cc3)cs2)cc1.O=C(O)C(F)(F)F` gave an Inhibition of 100%.

For the molecule `O=C(N[C@@H](Cc1ccccc1)C(=O)NCCN1CCCCC1)c1ccc(O)c(-c2cccc(C(F)(F)F)c2)c1`, the Inhibition came to 92%.

Molecule `O=c1c(Br)ccccc1Br` had an Inhibition of 94%.

`Cc1[nH]c2ccc(NS(C)(=O)=O)cc2c1C1CCN(CCC2CCN(C(=O)/C=C/c3ccc(Cl)c(Cl)c3)CC2)CC1` displayed an Inhibition of 100%.

The molecule `CCn1c(Sc2ccc(C#N)c([N+](=O)[O-])c2)nnc1-c1cccc(Cl)c1` yielded an Inhibition of 95%.

Consider `CC(=O)Nc1ccc(CN(Cc2ccc(F)cc2)Cc2ccc3c(c2)OCO3)cc1`, for which the Inhibition worked out at 91%.

Turning to `COc1ccc2nccc([C@@H](O)CN3CCC(NCc4ccc5scnc5c4)CC3)c2c1.O=C(O)C(=O)O`, the Inhibition stood at 100%.

`O=C(O)C(F)(F)F.O=C1CCCN1CCCNCc1ccc(-c2cccc(-c3nc4cc(F)ccc4[nH]3)c2)cc1` returned an Inhibition of 100%.

The molecule `CC(C)Cc1ccc(N2CCN(CCCCNC(=O)c3ccc(NC(=O)c4ccc(Cl)c(Cl)c4)cc3)CC2)cc1` came in with an Inhibition of 94%.

As for `O=C(Cc1ccc(NC(=O)c2ccc(O)c(-c3ccc(Cl)c(Cl)c3)c2)cc1)NCCc1ccc(Cl)c(Cl)c1`, the Inhibition was 99%.

Molecule `N=C(N)NC(=O)Nc1cc(Cl)c(Cl)c(C(F)(F)F)c1` had an Inhibition of 100%.

For `CCOc1cc(N)c2nc3ccc([N+](=O)[O-])cc3cc2c1`, the Inhibition stood at 100%.

The molecule `COc1ccc2nccc([C@@H](O)CN3CCC(NC(=O)C(c4cc5ccccc5s4)N4CCN(c5ccccc5OC)CC4)CC3)c2c1` (stereo not given in full) registered an Inhibition of 100%.

For `O=C(NCCCCN1CCC(c2ccc3c(c2OCC2CC2)CCCC3)CC1)c1ccc(NC(=O)c2ccc(Cl)cc2)cc1`, the Inhibition is recorded as 100%.

Molecule `CC(=O)N(C)C1CCN(Cc2ccc(-c3ccc(-c4nc5cc(F)ccc5[nH]4)s3)cc2)C1.O=C(O)C(F)(F)F` (stereo not given) had an Inhibition of 98%.

Molecule `O=C(Nc1cccc(-c2cccc(-c3nc4cc(C(F)(F)F)ccc4[nH]3)c2)c1)c1ccc(=O)[nH]n1` had an Inhibition of 100%.

Take `COc1ccc2nccc([C@@H](O)CN3CCC(NCc4cc5cc(OC(F)(F)F)ccc5[nH]4)CC3)c2c1.O=C(O)C(=O)O`: the Inhibition is listed as 100%.

For the molecule `CCCCCN1CCCC(NS(=O)(=O)c2ccc(C(=O)Nc3ccc(C(F)(F)F)cc3)cc2)C1.O=C(O)C(F)(F)F` (stereo not given), the Inhibition is 98%.

`Cc1cc(N(C)CCCN(C)C)nc(Nc2ccc(Br)cc2)n1` had an Inhibition of 100%.

In the case of `CC(C)(CNC(=O)/C=C/c1ccc(C(F)(F)F)cc1)CNc1cc(=O)c2ccccc2[nH]1`, the Inhibition was found to be 95%.
